# Reference: publication PMC7819943, “Rice protein-binding microarrays: a tool to detect cis-acting elements near promoter regions in rice”
# Over roughly 35,000 sequences, “fluorescence intensity (a.u.)” has its median near 10,000; the highest 2% begin near 52,000. This excerpt belongs to a sample that is enriched for the highest values.
# Target: T1, OsWOX13 (Oryza sativa, UniProt Q5QMM3 1-267)
# T1 sequence: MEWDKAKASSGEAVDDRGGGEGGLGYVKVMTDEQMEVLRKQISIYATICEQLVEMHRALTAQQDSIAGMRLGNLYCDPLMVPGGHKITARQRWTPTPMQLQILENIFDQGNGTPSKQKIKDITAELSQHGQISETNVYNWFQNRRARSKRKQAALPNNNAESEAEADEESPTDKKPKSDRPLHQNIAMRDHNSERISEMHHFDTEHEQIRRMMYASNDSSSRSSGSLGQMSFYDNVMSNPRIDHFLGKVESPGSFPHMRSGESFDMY
# Test: protein-binding microarray (RPBM); PBS, 2% BSA, 51.3 ng/ul salmon testes DNA, 50 uM zinc acetate, 200 nM TF, 25 C, 1 h; high values mean tight binding
# Details: protein: recombinant; tags: N-terminal polyhistidine and DsRed monomer fusion (pET32a); label: CyDye5-dUTP incorporated in the synthesized complementary strand; 3' TTTTT single-stranded linker to array surface; dsDNA, one strand shown
# How it was run: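 Binding signal here means per-feature fluorescence intensity in arbitrary units. The values were read on an Axon 4000B scanner after a custom Agilent array, double-stranded by primer extension with Cy5-dUTP, was incubated with 200 nM protein at 25 °C for 1 h in PBS with 2% BSA, salmon testes DNA and 50 µM zinc acetate, then washed. The proteins were transcription factors with an N-terminal polyhistidine tag and DsRed, expressed in E. coli BL21-CodonPlus and purified on Ni–NTA.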
row,Sequence,binding signal
1,ATTATTGAACGAATGATTATCGTAGATTATACATCTAGCCCGGAGTCACCTAGTGCAG,28400 fluorescence intensity (a.u.)
2,TGAAATGTAATTGTGATTTTATCTTGAAATGATCCGATGGCGGAGTCACCTAGTGCAG,31400 fluorescence intensity (a.u.)
3,CAGTTTTGGTTAATTAAGTAAATAATTGTCCTCAGAAAGTCGGAGTCACCTAGTGCAG,15100 fluorescence intensity (a.u.)
4,GTTTATAATAATTAAAACTTAATTAATCACATGTTATTACCGGAGTCACCTAGTGCAG,22900 fluorescence intensity (a.u.)
5,CTTCTTGATTGATTTATACTAACTGCGCACACACTTTATTCGGAGTCACCTAGTGCAG,55200 fluorescence intensity (a.u.)
6,CTGACTGGCTCTGATTAATTAATTGATGATCGATCGAGCGCGGAGTCACCTAGTGCAG,49800 fluorescence intensity (a.u.)
7,TGTTGATTGTTGTGTTTAATTGGAGATTGACTATTGAATCCGGAGTCACCTAGTGCAG,60200 fluorescence intensity (a.u.)
8,TGGAGTGGTGATTTGCTCTCTCTTGAGTGTTGATTAGTGGCGGAGTCACCTAGTGCAG,9250 fluorescence intensity (a.u.)
9,CGAAATTATAATGATTAAACAAAATTGATCGATATAACTACGGAGTCACCTAGTGCAG,41000 fluorescence intensity (a.u.)
10,CACGATGATTGTTTGTATATGGAAACACCAAAATGGTCTACGGAGTCACCTAGTGCAG,54700 fluorescence intensity (a.u.)
11,AAATTTTAAATTTTAGTAAAATTTGTTCGGTCTTTCTCTCCGGAGTCACCTAGTGCAG,5920 fluorescence intensity (a.u.)
12,TAGGTGATTAGTTGATTAATTAATCTTGAGCTCCTCCTAACGGAGTCACCTAGTGCAG,58800 fluorescence intensity (a.u.)
13,ATAATTATTTAAATTATATGCATACACCTAGGTGCCATGGCGGAGTCACCTAGTGCAG,38800 fluorescence intensity (a.u.)
14,TTAAATTGTTAATACCTCTGTATATCATCCGATCTACGTACGGAGTCACCTAGTGCAG,19600 fluorescence intensity (a.u.)
15,TATATTTAATTATTGATTTGATGTAACCAATTTAGTATTACGGAGTCACCTAGTGCAG,23400 fluorescence intensity (a.u.)
16,AACAGCTGATGAGTGATGATTGACAGACATCACACGCGGACGGAGTCACCTAGTGCAG,57600 fluorescence intensity (a.u.)
17,TGTAATTTGTTCTTGTTATCATCAATCCCATATAAACTGGCGGAGTCACCTAGTGCAG,22300 fluorescence intensity (a.u.)
18,TTTATAACATTGTTAATTGATTAGGCATGCAATGCCATATCGGAGTCACCTAGTGCAG,32300 fluorescence intensity (a.u.)
19,GAGAGATGATGGGCTGGTTTGGTTTGAGGCCTAAATTAGGCGGAGTCACCTAGTGCAG,3660 fluorescence intensity (a.u.)
20,TTTCAGCACATCATTCCAATTTCAATCATATTTCCAAACTCGGAGTCACCTAGTGCAG,4200 fluorescence intensity (a.u.)
21,AGTTTTCAAAATTTGACTTTAAAATTTAAATCTTAAATCACGGAGTCACCTAGTGCAG,3970 fluorescence intensity (a.u.)
22,ATAATAAGATTAAAATAACATTTACCCGTTGCAAAGCACGCGGAGTCACCTAGTGCAG,3610 fluorescence intensity (a.u.)
23,TAGCTAATTCTTAATTAATTATACGCTAATGAATCACTTTCGGAGTCACCTAGTGCAG,23900 fluorescence intensity (a.u.)

row,Sequence,binding signal
1,GATGAAACATTTGACATGAACTAAATTTTGTTCGGCAGTTCGGAGTCACCTAGTGCAG,5180 fluorescence intensity (a.u.)
2,CATTGATAGATTGCAAAAGCTAGCTGTCTGGGAGATGGTGCGGAGTCACCTAGTGCAG,49500 fluorescence intensity (a.u.)
3,AATAATGAATTTAAAATAAAATAAAACTGCATGCAAGCGACGGAGTCACCTAGTGCAG,5650 fluorescence intensity (a.u.)
4,TCAAGCTTCTGCAATTTAGTTGATTGATCGAATTAATCAGCGGAGTCACCTAGTGCAG,24600 fluorescence intensity (a.u.)
5,GCCTAATTAGTCCATGATTAGCTATAAGTGCTACAATAACCGGAGTCACCTAGTGCAG,28100 fluorescence intensity (a.u.)
6,AGTGGCTGCCGAATTAATTGGATCGCGTGCTGCGTGCGTGCGGAGTCACCTAGTGCAG,5740 fluorescence intensity (a.u.)
7,TTTTGATTGGCCGAGGAGAAGGCGAAACAGACTGCCACTGCGGAGTCACCTAGTGCAG,53800 fluorescence intensity (a.u.)
8,ATTAACTATAATTATCGGCTGCAATCTAATTCGAATGTAGCGGAGTCACCTAGTGCAG,30300 fluorescence intensity (a.u.)
9,GACCAACGGTGATTATTAACATGATCTATATCTATCTATCCGGAGTCACCTAGTGCAG,5820 fluorescence intensity (a.u.)
10,ACTAATTTCATAACTCTCCTGGAAACCGTGAGATGAATCTCGGAGTCACCTAGTGCAG,6360 fluorescence intensity (a.u.)
11,AGTGGTGATGGGCACAATGGTGATTAGAGTGGCGGAGATCCGGAGTCACCTAGTGCAG,7460 fluorescence intensity (a.u.)
12,CTTGATTTATTATTTACCATGTTAGAAATGTTTATTTATACGGAGTCACCTAGTGCAG,29600 fluorescence intensity (a.u.)
13,TTATAATTGTAAATTTTACAAATTAGTCCTCACCTGTTCTCGGAGTCACCTAGTGCAG,53400 fluorescence intensity (a.u.)
14,CTCATAACACTTTCCTAATTGCCTCATATGCGGCCTTCCCCGGAGTCACCTAGTGCAG,7620 fluorescence intensity (a.u.)
15,AATTAATTTCTAAATACAATCATTATTCACCTCGTAATATCGGAGTCACCTAGTGCAG,7210 fluorescence intensity (a.u.)
16,CTCGCCGTCCATCCTTCCCTGCGTCCAATCCCCACCCTCCCGGAGTCACCTAGTGCAG,60200 fluorescence intensity (a.u.)
17,AGGGAAAGTTGTGATTGAGGGAGGATGTTAGATAATGTTACGGAGTCACCTAGTGCAG,10100 fluorescence intensity (a.u.)
18,CATTCATATTGATGTTAATAAATTAATATAGATATATATGCGGAGTCACCTAGTGCAG,3590 fluorescence intensity (a.u.)
19,CGTAAATTTTCAATAAAATTTTAGTGAAATCAGGAATATGCGGAGTCACCTAGTGCAG,17500 fluorescence intensity (a.u.)
20,AAAATATAATCAAAATAATTTACTTATCCATGTAATCATACGGAGTCACCTAGTGCAG,3770 fluorescence intensity (a.u.)
21,TTGAGCACTAATTAATCATTAGGTGGCCTAATCAACAGCTCGGAGTCACCTAGTGCAG,22000 fluorescence intensity (a.u.)
22,ATAAATAGTAATTGACATTAAGAATGGGACCCACACTCTACGGAGTCACCTAGTGCAG,53000 fluorescence intensity (a.u.)
23,ATGAAATCAAGGTTTTGCAAATTGAAATCCATGTTTTGGTCGGAGTCACCTAGTGCAG,8140 fluorescence intensity (a.u.)
